Data reported in ChEMBL document CHEMBL1961873, “Compounds: GSK PKIS; Assays: Nanosyn kinase panel” (2012).
“And” between values parts separate entries of the source, which are not always exact repeats. Identical values can stand only once.

How the values were obtained:
[1] = target: T1, Tyrosine-protein kinase ITK/TSK (Homo sapiens) (UniProt Q08881); conditions: at 1 µM;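 note: values are mean percent inhibition of ITK from the GSK PKIS screen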
T1 sequence (whole entry): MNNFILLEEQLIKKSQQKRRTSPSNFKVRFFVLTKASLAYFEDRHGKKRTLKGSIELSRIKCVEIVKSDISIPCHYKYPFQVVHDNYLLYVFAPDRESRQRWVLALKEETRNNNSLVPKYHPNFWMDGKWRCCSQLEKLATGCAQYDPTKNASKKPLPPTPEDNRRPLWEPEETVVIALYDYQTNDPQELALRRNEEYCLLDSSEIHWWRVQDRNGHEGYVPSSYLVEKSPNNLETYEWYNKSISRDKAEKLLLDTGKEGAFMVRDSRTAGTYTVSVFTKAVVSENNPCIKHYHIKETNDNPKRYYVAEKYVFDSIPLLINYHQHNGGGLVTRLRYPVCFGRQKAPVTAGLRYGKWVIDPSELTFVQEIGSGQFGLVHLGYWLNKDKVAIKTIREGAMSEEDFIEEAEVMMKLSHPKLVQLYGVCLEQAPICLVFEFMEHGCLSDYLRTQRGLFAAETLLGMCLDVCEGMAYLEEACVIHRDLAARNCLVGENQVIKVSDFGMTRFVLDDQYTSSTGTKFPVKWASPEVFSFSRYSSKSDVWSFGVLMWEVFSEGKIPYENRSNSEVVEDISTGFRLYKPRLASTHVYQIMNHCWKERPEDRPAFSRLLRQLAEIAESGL

[2] = target: Tyrosine-protein kinase JAK1 (Homo sapiens) (UniProt P23458); conditions: at 0.1 µM
[3] = target: Tyrosine-protein kinase JAK1 (Homo sapiens) (UniProt P23458); conditions: at 1 µM
[4] = target: Tyrosine-protein kinase JAK2 (Homo sapiens) (UniProt O60674); conditions: at 0.1 µM
[5] = target: Tyrosine-protein kinase JAK2 (Homo sapiens) (UniProt O60674); conditions: at 1 µM
[6] = target: T2, Tyrosine-protein kinase JAK3 (Homo sapiens) (UniProt P52333); conditions: at 0.1 µM
T2 sequence (whole entry): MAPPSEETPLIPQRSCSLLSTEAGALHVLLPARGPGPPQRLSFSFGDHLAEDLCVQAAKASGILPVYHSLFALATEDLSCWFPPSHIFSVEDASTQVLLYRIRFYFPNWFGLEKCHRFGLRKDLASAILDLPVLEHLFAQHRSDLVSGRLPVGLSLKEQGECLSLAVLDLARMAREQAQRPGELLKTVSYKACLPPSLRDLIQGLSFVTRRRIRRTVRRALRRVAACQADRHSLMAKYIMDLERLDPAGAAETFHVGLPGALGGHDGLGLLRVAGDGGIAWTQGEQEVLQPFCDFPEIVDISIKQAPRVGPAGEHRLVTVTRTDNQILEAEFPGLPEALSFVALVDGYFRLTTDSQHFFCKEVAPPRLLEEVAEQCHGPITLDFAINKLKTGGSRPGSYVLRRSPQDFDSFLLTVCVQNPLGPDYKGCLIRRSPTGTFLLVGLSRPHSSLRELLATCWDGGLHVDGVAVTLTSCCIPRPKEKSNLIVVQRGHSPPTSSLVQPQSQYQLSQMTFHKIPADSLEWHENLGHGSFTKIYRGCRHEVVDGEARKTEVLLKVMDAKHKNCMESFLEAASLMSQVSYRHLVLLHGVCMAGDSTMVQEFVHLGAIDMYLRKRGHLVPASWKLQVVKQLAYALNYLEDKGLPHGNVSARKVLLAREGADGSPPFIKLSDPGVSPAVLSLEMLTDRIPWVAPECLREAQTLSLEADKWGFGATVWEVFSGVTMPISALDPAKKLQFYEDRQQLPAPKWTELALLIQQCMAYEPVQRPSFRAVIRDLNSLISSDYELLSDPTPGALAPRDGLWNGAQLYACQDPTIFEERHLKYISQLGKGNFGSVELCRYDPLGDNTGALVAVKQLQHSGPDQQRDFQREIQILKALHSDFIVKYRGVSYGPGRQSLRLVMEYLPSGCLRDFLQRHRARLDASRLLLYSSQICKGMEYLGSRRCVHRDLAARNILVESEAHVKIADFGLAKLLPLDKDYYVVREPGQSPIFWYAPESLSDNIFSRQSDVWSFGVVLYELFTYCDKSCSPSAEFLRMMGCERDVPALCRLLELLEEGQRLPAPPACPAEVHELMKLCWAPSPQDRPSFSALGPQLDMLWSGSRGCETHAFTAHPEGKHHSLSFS

[7] = target: T2, Tyrosine-protein kinase JAK3 (Homo sapiens); conditions: at 1 µM
[8] = target: Vascular endothelial growth factor receptor 2 (Homo sapiens) (UniProt P35968); conditions: at 0.1 µM
[9] = target: Vascular endothelial growth factor receptor 2 (Homo sapiens) (UniProt P35968); conditions: at 1 µM
[10] = target: Mast/stem cell growth factor receptor Kit (Homo sapiens) (UniProt P10721); conditions: at 0.1 µM
[11] = target: Mast/stem cell growth factor receptor Kit (Homo sapiens) (UniProt P10721); conditions: at 1 µM
[12] = tested on: Mast/stem cell growth factor receptor Kit (Homo sapiens), P10721 [D816V]; conditions: at 0.1 µM
[13] = tested on: Mast/stem cell growth factor receptor Kit (Homo sapiens), P10721 [D816V]; conditions: at 1 µM
[14] = tested on: Mast/stem cell growth factor receptor Kit (Homo sapiens), P10721 [T670I]; conditions: at 0.1 µM
[15] = tested on: Mast/stem cell growth factor receptor Kit (Homo sapiens), P10721 [T670I]; conditions: at 1 µM
[16] = tested on: Mast/stem cell growth factor receptor Kit (Homo sapiens), P10721 [V560G]; conditions: at 0.1 µM
[17] = tested on: Mast/stem cell growth factor receptor Kit (Homo sapiens), P10721 [V560G]; conditions: at 1 µM
[18] = target: Tyrosine-protein kinase Lck (Homo sapiens) (UniProt P06239); conditions: at 0.1 µM
[19] = target: Tyrosine-protein kinase Lck (Homo sapiens) (UniProt P06239); conditions: at 1 µM
[20] = target: Leukocyte tyrosine kinase receptor (Homo sapiens) (UniProt P29376); conditions: at 0.1 µM
Leukocyte tyrosine kinase receptor (Homo sapiens), sequence (P29376 whole entry): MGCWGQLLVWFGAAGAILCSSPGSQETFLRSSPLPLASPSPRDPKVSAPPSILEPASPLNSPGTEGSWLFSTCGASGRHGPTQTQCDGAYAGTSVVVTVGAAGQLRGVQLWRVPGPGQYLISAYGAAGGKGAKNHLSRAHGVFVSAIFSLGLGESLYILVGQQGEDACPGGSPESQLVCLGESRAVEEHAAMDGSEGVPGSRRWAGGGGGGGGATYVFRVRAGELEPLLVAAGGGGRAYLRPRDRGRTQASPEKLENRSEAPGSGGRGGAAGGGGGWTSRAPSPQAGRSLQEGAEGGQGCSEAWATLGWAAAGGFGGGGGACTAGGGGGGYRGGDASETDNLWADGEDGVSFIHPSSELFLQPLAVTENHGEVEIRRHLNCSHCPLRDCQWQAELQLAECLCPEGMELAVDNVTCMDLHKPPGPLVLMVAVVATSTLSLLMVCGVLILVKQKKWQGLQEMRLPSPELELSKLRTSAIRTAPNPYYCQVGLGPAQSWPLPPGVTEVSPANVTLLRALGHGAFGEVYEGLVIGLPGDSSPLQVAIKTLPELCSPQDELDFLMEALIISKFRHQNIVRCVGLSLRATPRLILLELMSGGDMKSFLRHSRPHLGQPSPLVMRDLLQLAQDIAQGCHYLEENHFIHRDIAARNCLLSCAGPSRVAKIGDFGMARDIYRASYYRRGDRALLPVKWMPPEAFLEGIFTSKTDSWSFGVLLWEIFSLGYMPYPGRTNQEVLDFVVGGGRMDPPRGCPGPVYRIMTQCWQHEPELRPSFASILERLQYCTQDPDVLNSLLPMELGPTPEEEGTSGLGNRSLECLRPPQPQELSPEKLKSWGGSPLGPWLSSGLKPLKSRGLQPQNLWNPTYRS

Tyrosine-protein kinase JAK1 (Homo sapiens), sequence (P23458 whole entry): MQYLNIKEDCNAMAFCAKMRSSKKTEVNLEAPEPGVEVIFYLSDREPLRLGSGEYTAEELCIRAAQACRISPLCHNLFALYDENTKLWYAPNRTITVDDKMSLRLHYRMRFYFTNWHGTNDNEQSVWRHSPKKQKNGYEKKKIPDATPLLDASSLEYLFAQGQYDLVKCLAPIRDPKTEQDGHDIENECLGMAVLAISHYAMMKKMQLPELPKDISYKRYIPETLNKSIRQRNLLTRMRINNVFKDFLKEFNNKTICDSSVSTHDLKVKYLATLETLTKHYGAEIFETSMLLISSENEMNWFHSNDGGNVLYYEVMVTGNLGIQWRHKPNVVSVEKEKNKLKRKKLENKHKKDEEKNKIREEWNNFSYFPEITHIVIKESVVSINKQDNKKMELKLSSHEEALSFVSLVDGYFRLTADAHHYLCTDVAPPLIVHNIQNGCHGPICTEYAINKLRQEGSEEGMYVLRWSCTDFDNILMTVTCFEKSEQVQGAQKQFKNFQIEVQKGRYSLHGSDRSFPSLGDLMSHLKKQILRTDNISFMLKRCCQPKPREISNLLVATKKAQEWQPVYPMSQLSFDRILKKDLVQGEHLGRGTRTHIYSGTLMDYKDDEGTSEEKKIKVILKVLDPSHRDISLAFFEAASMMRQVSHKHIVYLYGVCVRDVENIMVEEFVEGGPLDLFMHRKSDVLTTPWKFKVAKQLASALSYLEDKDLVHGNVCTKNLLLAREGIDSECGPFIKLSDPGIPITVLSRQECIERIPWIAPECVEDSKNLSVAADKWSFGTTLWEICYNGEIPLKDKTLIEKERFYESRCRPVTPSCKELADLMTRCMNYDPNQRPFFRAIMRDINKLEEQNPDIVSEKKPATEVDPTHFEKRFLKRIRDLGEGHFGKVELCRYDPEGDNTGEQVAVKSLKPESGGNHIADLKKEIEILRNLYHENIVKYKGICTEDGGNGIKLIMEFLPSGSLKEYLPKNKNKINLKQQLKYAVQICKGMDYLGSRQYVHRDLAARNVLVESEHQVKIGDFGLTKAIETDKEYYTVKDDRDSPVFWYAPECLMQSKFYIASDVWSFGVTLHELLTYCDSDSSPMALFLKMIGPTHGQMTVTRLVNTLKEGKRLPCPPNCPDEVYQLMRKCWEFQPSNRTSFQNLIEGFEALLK
Mast/stem cell growth factor receptor Kit (Homo sapiens), sequence (P10721 whole entry): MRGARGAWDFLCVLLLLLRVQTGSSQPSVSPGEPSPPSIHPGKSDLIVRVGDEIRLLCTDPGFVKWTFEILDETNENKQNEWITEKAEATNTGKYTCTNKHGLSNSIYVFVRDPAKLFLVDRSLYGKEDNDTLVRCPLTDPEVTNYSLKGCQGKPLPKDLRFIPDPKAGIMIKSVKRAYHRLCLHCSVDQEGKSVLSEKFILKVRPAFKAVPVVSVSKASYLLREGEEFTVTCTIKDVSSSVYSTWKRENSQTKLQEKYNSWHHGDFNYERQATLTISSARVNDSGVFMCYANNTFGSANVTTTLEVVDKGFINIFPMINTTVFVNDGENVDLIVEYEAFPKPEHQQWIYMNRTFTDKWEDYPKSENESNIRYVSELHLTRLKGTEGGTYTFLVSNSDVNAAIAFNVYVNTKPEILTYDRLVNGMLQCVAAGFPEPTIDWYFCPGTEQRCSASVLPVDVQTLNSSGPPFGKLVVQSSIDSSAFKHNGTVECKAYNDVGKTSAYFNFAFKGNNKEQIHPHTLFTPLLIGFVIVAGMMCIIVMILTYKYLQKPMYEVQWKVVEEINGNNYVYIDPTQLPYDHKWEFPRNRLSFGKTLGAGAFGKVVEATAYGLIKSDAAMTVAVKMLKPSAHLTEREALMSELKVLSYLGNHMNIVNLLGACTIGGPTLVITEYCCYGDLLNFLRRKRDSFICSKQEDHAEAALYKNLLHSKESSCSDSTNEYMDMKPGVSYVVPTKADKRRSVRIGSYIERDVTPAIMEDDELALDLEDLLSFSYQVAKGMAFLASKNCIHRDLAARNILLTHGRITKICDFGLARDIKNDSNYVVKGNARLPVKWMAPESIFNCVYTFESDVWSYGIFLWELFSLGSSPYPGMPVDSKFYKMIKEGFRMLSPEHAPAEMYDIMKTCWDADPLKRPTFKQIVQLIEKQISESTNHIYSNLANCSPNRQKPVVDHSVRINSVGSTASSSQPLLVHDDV
Vascular endothelial growth factor receptor 2 (Homo sapiens), sequence (P35968 whole entry): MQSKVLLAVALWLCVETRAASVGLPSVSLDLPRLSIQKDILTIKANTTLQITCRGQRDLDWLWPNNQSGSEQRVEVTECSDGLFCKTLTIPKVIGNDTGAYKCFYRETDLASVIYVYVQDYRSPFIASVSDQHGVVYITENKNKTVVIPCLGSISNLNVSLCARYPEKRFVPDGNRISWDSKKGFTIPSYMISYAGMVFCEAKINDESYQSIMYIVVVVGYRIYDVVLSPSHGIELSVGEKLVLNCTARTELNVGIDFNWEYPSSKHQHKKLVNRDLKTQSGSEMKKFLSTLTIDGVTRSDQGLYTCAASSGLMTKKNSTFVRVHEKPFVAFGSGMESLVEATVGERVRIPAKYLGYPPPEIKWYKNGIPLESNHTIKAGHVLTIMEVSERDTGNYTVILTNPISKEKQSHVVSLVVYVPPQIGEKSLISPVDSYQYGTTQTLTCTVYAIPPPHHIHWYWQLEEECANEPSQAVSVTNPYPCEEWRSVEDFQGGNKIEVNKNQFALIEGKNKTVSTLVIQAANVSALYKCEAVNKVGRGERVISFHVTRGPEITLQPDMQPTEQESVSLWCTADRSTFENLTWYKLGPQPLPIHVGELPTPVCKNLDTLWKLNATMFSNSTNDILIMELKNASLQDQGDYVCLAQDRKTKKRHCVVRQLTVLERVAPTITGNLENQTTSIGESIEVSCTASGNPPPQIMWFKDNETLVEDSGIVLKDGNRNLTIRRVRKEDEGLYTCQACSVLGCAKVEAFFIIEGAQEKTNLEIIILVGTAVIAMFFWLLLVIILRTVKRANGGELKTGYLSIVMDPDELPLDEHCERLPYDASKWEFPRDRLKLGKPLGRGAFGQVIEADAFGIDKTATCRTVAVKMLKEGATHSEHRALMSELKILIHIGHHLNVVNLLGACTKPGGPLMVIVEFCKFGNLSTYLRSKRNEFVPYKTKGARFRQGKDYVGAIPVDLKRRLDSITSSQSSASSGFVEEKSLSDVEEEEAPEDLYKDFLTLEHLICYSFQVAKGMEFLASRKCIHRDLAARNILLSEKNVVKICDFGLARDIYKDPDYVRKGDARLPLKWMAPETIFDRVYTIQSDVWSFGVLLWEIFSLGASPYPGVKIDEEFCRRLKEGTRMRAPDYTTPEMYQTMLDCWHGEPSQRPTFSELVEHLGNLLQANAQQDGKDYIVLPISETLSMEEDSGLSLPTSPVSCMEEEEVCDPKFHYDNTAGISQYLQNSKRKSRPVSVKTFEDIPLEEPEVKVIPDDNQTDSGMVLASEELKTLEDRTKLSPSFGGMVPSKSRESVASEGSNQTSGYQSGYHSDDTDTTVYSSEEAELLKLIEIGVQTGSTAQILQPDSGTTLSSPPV
Mast/stem cell growth factor receptor Kit (Homo sapiens), P10721 [V560G], sequence (P10721 whole entry V560G): as the sequence (P10721 whole entry) above, with V560G counted along it
Mast/stem cell growth factor receptor Kit (Homo sapiens), P10721 [T670I], sequence (P10721 whole entry T670I): as the sequence (P10721 whole entry) above, with T670I counted along it
Tyrosine-protein kinase Lck (Homo sapiens), sequence (P06239 2-509 limits assumed): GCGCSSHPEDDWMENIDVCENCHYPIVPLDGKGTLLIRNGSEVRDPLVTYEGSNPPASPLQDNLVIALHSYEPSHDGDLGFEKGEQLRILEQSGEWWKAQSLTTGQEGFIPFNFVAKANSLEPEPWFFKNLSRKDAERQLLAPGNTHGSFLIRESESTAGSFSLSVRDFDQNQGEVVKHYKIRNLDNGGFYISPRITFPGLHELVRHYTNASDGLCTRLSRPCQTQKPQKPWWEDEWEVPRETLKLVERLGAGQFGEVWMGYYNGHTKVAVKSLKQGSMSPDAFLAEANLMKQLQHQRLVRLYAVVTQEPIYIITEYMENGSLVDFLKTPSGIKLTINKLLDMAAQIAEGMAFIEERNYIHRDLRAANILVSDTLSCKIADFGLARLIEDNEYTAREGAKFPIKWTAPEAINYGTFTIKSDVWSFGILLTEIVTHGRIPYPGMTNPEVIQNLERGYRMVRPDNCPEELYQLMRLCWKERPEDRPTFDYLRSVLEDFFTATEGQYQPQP
Mast/stem cell growth factor receptor Kit (Homo sapiens), P10721 [D816V], sequence (P10721 whole entry D816V): as the sequence (P10721 whole entry) above, with D816V counted along it

## NS(=O)(=O)c1ccc(N/N=C2\C(=O)Nc3ccc(C(=O)NCc4ccncc4)cc32)cc1
[1]
  inhibition: 3.12%
[2]
  inhibition: 3.77%
[3]
  inhibition: 9.66%
[4]
  inhibition: 0.74%
[5]
  inhibition: 1.38%
[6]
  inhibition: -0.81%
[7]
  inhibition: 6.2%
[8]
  inhibition: 7.35%
[9]
  inhibition: 34.5%
[10]
  inhibition: 4.44%
[11]
  inhibition: 12.5%
[12]
  inhibition: 3.05%
[13]
  inhibition: 12.7%
[14]
  inhibition: 1.57%
[15]
  inhibition: 4.42%
[16]
  inhibition: 1.34%
[17]
  inhibition: 10.7%
[18]
  inhibition: 2.05%
[19]
  inhibition: 8.27%
[20]
  inhibition: 2.1%

## CN1CCC(C(=O)Nc2n[nH]c3nc(-c4ccc(O)cc4)c(Br)cc23)CC1
[1]
  inhibition: -1.94% and 1.71%
[2]
  inhibition: 2.37% and 1.02%
[3]
  inhibition: 19.7% and 3.43%
[4]
  inhibition: 1.01% and -0.3%
[5]
  inhibition: 1.49% and 1.42%
[6]
  inhibition: -3.69% and -1.35%
[7]
  inhibition: -2.24% and 0.59%
[8]
  inhibition: 7.52% and 6.12%
[9]
  inhibition: 24.5% and 23.2%
[10]
  inhibition: 3.81% and 2.92%
[11]
  inhibition: 12.5% and 9.42%
[12]
  inhibition: 4.08% and -0.48%
[13]
  inhibition: 5.39% and 3.49%
[14]
  inhibition: 2.44% and 0.42%
[15]
  inhibition: 4.98% and 0.1%
[16]
  inhibition: -0.43% and 0.93%
[17]
  inhibition: 0.37% and -0.64%
[18]
  inhibition: -0.45% and 3.18%
[19]
  inhibition: 7.96% and 12.4%
[20]
  inhibition: 11.7% and 9.83%

## O=C(O[C@H]1CN[C@H](C#Cc2cc3ncnc(Nc4ccc5c(cnn5Cc5ccccc5)c4)c3s2)C1)N1CCOCC1
[1]
  inhibition: -0.49%
[2]
  inhibition: 0.1%
[3]
  inhibition: 3.26%
[4]
  inhibition: -0.37%
[5]
  inhibition: -1.59%
[6]
  inhibition: -0.78%
[7]
  inhibition: 1.24%
[8]
  inhibition: -0.01%
[9]
  inhibition: 8.91%
[10]
  inhibition: -3.59%
[11]
  inhibition: 0.9%
[12]
  inhibition: -4.43%
[13]
  inhibition: -0.62%
[14]
  inhibition: -1.83%
[15]
  inhibition: -1.48%
[16]
  inhibition: -1.18%
[17]
  inhibition: -0.48%
[18]
  inhibition: 0.34%
[19]
  inhibition: 6.67%
[20]
  inhibition: 0.04%

## COc1c(C(N)=O)cc(-c2ccc(Cl)cc2)cc1-c1ccc(S(N)(=O)=O)cc1
[1]
  inhibition: 2.4%
[2]
  inhibition: 1.1%
[3]
  inhibition: 3.15%
[4]
  inhibition: 2.98%
[5]
  inhibition: 3.05%
[6]
  inhibition: 0.08%
[7]
  inhibition: -0.75%
[8]
  inhibition: 6.96%
[9]
  inhibition: 9.32%
[10]
  inhibition: 6.94%
[11]
  inhibition: 11.2%
[12]
  inhibition: 3.27%
[13]
  inhibition: 3.88%
[14]
  inhibition: 1.48%
[15]
  inhibition: 2.82%
[16]
  inhibition: 1.14%
[17]
  inhibition: -3.65%
[18]
  inhibition: 3.23%
[19]
  inhibition: 2.89%
[20]
  inhibition: 5.37%

## Fc1ccc(Nc2nccc(-c3c(-c4ccc(C(F)(F)F)cc4)nn4ncccc34)n2)cc1F
[1]
  inhibition: 2.42%
[2]
  inhibition: 2.03%
[3]
  inhibition: 0.13%
[4]
  inhibition: 1.44%
[5]
  inhibition: 2.24%
[6]
  inhibition: -1.12%
[7]
  inhibition: 0.59%
[8]
  inhibition: 5.73%
[9]
  inhibition: 7.03%
[10]
  inhibition: 4.14%
[11]
  inhibition: 4.68%
[12]
  inhibition: 2.15%
[13]
  inhibition: 2.45%
[14]
  inhibition: 0.78%
[15]
  inhibition: 2.14%
[16]
  inhibition: -1.76%
[17]
  inhibition: 1.06%
[18]
  inhibition: 3.17%
[19]
  inhibition: 0.53%
[20]
  inhibition: 2.82%

## O=C1Nc2ccccc2/C1=C1\CCc2cc(O)ccc21
[1]
  inhibition: 14.6%
[2]
  inhibition: 3.42%
[3]
  inhibition: 12.7%
[4]
  inhibition: 1.74%
[5]
  inhibition: 3.79%
[6]
  inhibition: -0.09%
[7]
  inhibition: 13.3%
[8]
  inhibition: 10.5%
[9]
  inhibition: 37.8%
[10]
  inhibition: 66.3%
[11]
  inhibition: 93.7%
[12]
  inhibition: 4.08%
[13]
  inhibition: 1.34%
[14]
  inhibition: 39.3%
[15]
  inhibition: 88.1%
[16]
  inhibition: 6.44%
[17]
  inhibition: 41.6%
[18]
  inhibition: 3.68%
[19]
  inhibition: 8.53%
[20]
  inhibition: 7.84%

## COc1cc2c(cc1Nc1nc(Nc3cccc(F)c3C(N)=O)c3cc[nH]c3n1)N(C(=O)CN1CCN(C(C)C)CC1)CC2
[1]
  inhibition: 4.16%
[2]
  inhibition: -0.19%
[3]
  inhibition: -3.81%
[4]
  inhibition: 0.65%
[5]
  inhibition: 2.21%
[6]
  inhibition: 0.64%
[7]
  inhibition: 6.68%
[8]
  inhibition: 0.99%
[9]
  inhibition: 9.98%
[10]
  inhibition: -1.31%
[11]
  inhibition: 1.51%
[12]
  inhibition: -0.69%
[13]
  inhibition: 0.07%
[14]
  inhibition: -0.28%
[15]
  inhibition: -0.5%
[16]
  inhibition: -3.41%
[17]
  inhibition: -2.31%
[18]
  inhibition: 2.47%
[19]
  inhibition: 0.75%
[20]
  inhibition: 27.6%

## Cc1nnc(-c2cccc(-c3ccc(C(=O)NCC4CC4)cc3)c2)o1
[1]
  inhibition: 2.05%
[2]
  inhibition: 2.76%
[3]
  inhibition: 9.78%
[4]
  inhibition: 1.87%
[5]
  inhibition: 2.79%
[6]
  inhibition: -1.21%
[7]
  inhibition: 0.46%
[8]
  inhibition: 6.85%
[9]
  inhibition: 9.47%
[10]
  inhibition: 7.19%
[11]
  inhibition: 9.77%
[12]
  inhibition: 1.04%
[13]
  inhibition: 7.79%
[14]
  inhibition: 5.46%
[15]
  inhibition: 5.66%
[16]
  inhibition: 0.29%
[17]
  inhibition: 2.8%
[18]
  inhibition: 2.77%
[19]
  inhibition: 2.64%
[20]
  inhibition: 4.15%

## CC1=C(C(=O)Nc2ccc3[nH]ncc3c2)C(c2ccc(F)cc2)N=C(c2ccc(C(F)(F)F)nc2)N1 (stereo not given)
[1]
  inhibition: 2.33%
[2]
  inhibition: 1.34%
[3]
  inhibition: 1.91%
[4]
  inhibition: 1.27%
[5]
  inhibition: 2.08%
[6]
  inhibition: 0.58%
[7]
  inhibition: 1.34%
[8]
  inhibition: 5.88%
[9]
  inhibition: 9.39%
[10]
  inhibition: 4.11%
[11]
  inhibition: 5.44%
[12]
  inhibition: -0.02%
[13]
  inhibition: -2.78%
[14]
  inhibition: 1.78%
[15]
  inhibition: 1.33%
[16]
  inhibition: 1.39%
[17]
  inhibition: 3.28%
[18]
  inhibition: 3.06%
[19]
  inhibition: 2.27%
[20]
  inhibition: 1.67%
